Screening data as filed in PubChem BioAssay.
An excerpt weighted towards active compounds, which were near 1% of everything screened.
PrP UTR inh = suppresses PrP 5' UTR mRNA reporter expression; cell-based PrP 5' UTR mRNA reporter, plate reader; inhibition, % (test concentration not listed); 340,000 tested, 0.35% active; AID 488862; in the data active = inhibition above about 52%; also: 0 = median of the neutral control wells
FadD28 FP inh = blocks FadD28 binding to the bisubstrate probe. fluorescence polarization. inhibition, % at 12.5 µM. 360,000 tested, 0.22% active. AID 588549; in the data active = inhibition above about 8.5%, passing the limit was not always enough
SSB-PriA inh = blocks PriA binding to SSB C-terminal tail. AlphaScreen SSBct-PriA binding, biotinylated peptide. inhibition, % at 33 µM. 430,000 tested, 0.6% active. AID 1272365; in the data active = inhibition mostly above about 37%, no sharp cut-off; inactive = mostly below about 20%;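 also: plate controls were negative control peptide for no effect and reference peptide for full effect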
TcdB inh = TcdB glycohydrolase inhibition; TcdB glycohydrolase enzymatic assay, plate reader; 350,000 tested, 0.24% active; P18177; inhibition, % at 9.99 µM; in the data active = inhibition above about 10%
BioA inh = BioA (M. tuberculosis) enzyme inhibition. purified M. tuberculosis BioA enzyme, plate reader. 360,000 tested, 0.096% active. inhibition, % at 9.99 µM; in the data active = inhibition above about 40%
Mtb hypoxia inh = Mtb hypoxia fluorescent reporter inhibition. 300,000 tested, 0.1% active. fluorescence inhibition, % (test concentration not listed). M. tuberculosis hypoxia-regulated fluorescent reporter, fluorescence; in the data active = fluorescence inhibition mostly above about 23%, no sharp cut-off; inactive = mostly below about 17%
Numbers without * were called inactive; i = inactive; x = no result shown; + = active, no number; ! = not active in a repeat.

SMILES	PrP UTR inh	FadD28 FP inh	SSB-PriA inh	TcdB inh	BioA inh	Mtb hypoxia inh
Cc1ccc(CNC(=O)Cn2cnc3c(-c4ccc(Cl)cc4)csc3c2=O)cc1	x	x	-1	x	x	x
Cn1cc(S(=O)(=O)N2CCCC2)cc1C(=O)NCc1ccc(F)cc1	4	-2	0	-6	-1	5
COc1cc(/C=N/n2c(-c3cc(C)[nH]n3)n[nH]c2=S)ccc1O	-38	-3	x	19*	x	x
Cc1cc(C)c2sc(N(CCN(C)C)C(=O)c3ccc4ccccc4c3)nc2c1	-18	-9	43*!	-9	-2	11
Brc1cc(Br)c2nc3c(cc2c1)CCC3	-12	-1	-33	1	1	54*
CC(C)(C)c1ccc(-c2c(C(=O)O)c(C(=O)O)c3n2CSC3)cc1	-29	0	4	0	1	-4
NC(=O)c1cc(-c2csc(NCCc3ccccc3)n2)ccc1O	-20	15*	0	-4	1	0
COc1ccc(C(=O)Nc2nc(-c3ccccn3)cs2)cc1OC	x	x	114*	x	x	x
CCS(=O)(=O)c1ccc(CC(=O)Nc2nnc(-c3ccco3)o2)cc1	x	x	54*	x	x	x
CSc1ccc(Cl)c(C(=O)Nc2ccc(Cl)cn2)c1	-12	-2	-11	0	-2	18
O=C(Nc1nnc(S(=O)(=O)N2CCCCCC2)s1)c1ccccc1	-18	-2	101*	1	4	3
N#Cc1nc(COc2ccccc2)oc1N1CCCC1	-48	-1	14	x	0	0
c1ccc(-c2nnc(OCC3CCCO3)c3ccccc23)cc1 (stereo unspecified)	-18	1	-14	11*	7	12
CC(C)(C)c1csc(NC(=O)c2ccc(N3CCOCC3)c([N+](=O)[O-])c2)n1	x	x	39*	x	x	x
COC(=O)C1=CO[C@@H](OC2OC(CO)C(O)C(O)C2O)[C@@H]2[C@@H](C)[C@@H](O)C[C@H]12 (stereo partly specified)	-3	0	-12	0	0	x
O=C(N/N=C/c1cccs1)c1n[nH]c2c1CCCC2	38	-2	i	0	-3	x
COc1cc(/C=C2\CCCc3c2nc2ccccc2c3C(=O)O)cc(Br)c1O	-13	12*	-7	-19	0	4
Cc1nc2ccccc2n2c(O)c(CC(=O)O)cc12	-12	14*	-5	x	-15	2
Cc1cc(C)nc(Nc2cccc(Cl)c2)n1	-12	-1	-10	1	-2	1
O=C(NCCCn1nc(-c2ccc(Cl)cc2)ccc1=O)Nc1cccc(F)c1	x	x	-2	x	x	x
N#Cc1nc(Cc2ccccc2)oc1NCc1cccnc1	-16	0	-4	x	3	7
COc1ccc(OC)c(NC(=S)Nc2ncccc2C)c1	x	x	105*	x	x	x
NC(=O)c1cccc(-c2coc3c(C(=O)NCc4cccnc4)cccc23)c1	x	-4	x	2	8	x
CCN1C(=O)CC(N2CCN(c3cccc(OC)c3)CC2)C1=O (stereo unspecified)	-20	-1	2	0	1	3
N#Cc1nc(Cc2ccccc2)oc1NCc1ccccc1Cl	-16	-2	40*	x	4	x
SMILES	PrP UTR inh	FadD28 FP inh	SSB-PriA inh	TcdB inh	BioA inh	Mtb hypoxia inh
O=C(Cn1[nH]c(=O)ccc1=O)Nc1nc(-c2ccccn2)cs1	x	x	97*	x	x	x
O=C(O)c1cc(N2N=C(C(F)(F)F)/C(=C/C=C/c3ccco3)C2=O)ccc1Cl	-26	77*	-2	-2	x	4
COc1cc(OC)c2c(O)c3c(c(-c4c5c(c(O)c6c(OC)cc(OC)cc46)CO[C@@H](C)[C@H]5O)c2c1)[C@H](O)[C@H](C)OC3	-7	10*	20	x	-4	x
O=C(Nc1nc(-c2ccccn2)cs1)c1cc(Cl)ccn1	x	x	99*	x	x	x
O=C(Nc1nc(-c2ccccn2)cs1)c1ccco1	-7	-6	49*	-5	x	10
Cc1cccc(Nc2c([N+](=O)[O-])cc(C(=O)N3CC(=O)Nc4ccccc43)cc2[N+](=O)[O-])c1	-14	0	8	0	-1	x
O=C(c1ccccc1Oc1ccc(C(F)(F)F)cc1[N+](=O)[O-])N1CCOCC1	-7	-4	-3	2	x	-11
Cc1ccc(S(=O)(=O)n2c(N)nc3ccccc32)cc1	13	0	-2	1	-1	5
Nc1ccc(S(=O)(=O)Nc2nccs2)cc1N=Nc1ccccc1[N+](=O)[O-]	-22	12*	8	0	x	11
O=C(NCCOc1ccc(-c2ccccn2)nn1)c1ccccc1C(F)(F)F	x	x	95*	x	x	x
O=C(Nc1ccccc1)Nc1ccno1	-13	0	1	2	x	95*
Cc1ccc2sc(N(CCCN(C)C)C(=O)c3ccc(S(=O)(=O)N4CCCCCC4)cc3)nc2c1C	-9	-2	17	1	-3	17
COc1ccccc1C1C(=C(O)c2ccc3c(c2)OCCO3)C(=O)C(=O)N1Cc1cccnc1 (stereo unspecified)	x	x	-20	x	x	x
Cc1cccc(-c2nc(CSc3nc4c(c(=O)[nH]3)CCC4)c(C)o2)c1	2	-3	96*	0	0	2
N#C[C@@H]1[C@H](c2ccccc2)[C@H](CO)N1C(=O)Nc1cccc(F)c1	x	x	x	-1	29	x
Cc1ccccc1NS(=O)(=O)c1ccc(OCC(=O)N2CCCCC2)cc1	x	1	-3	11*	0	3
C/C(C/C(C)=C1/SC(=S)NC1=O)=C1\SC(=S)NC1=O	-33	20*	-19	-2	x	x
CS(=O)(=O)c1cccc(-c2nnc(NC(=O)C3CC(=O)N(c4ccccc4)C3)o2)c1 (stereo unspecified)	x	x	20	x	x	x
COc1ccccc1NC(=O)NCCn1ccnc1-c1ncccn1	x	x	39*	x	x	x
COc1ccc(NC(=O)C2(C)CCCN(C(C)C)C2)cc1OC (stereo unspecified)	x	-2	x	1	0	x
COc1ccc(NC(=S)Nc2ncccc2C)c(OC)c1	-19	2	46*	2	-2	9
COc1ccc(CNc2ncnc3c2[nH]c2ccccc23)cc1	x	-3	12	1	11	x
Oc1cccnc1N=Cc1c(O)ccc2ccccc12	x	x	58*	x	x	x
CC1CCC(C(C)C)C(OP(=O)(OC2CC(C)CCC2C(C)C)C(O)C2COC(C)(C)O2)C1 (stereo unspecified)	x	x	-24	x	x	x
CC12CCC(C(=O)Nc3cccc4ccccc34)(C1Br)C2(C)C (stereo unspecified)	-20	0	-3	x	-2	1
SMILES	PrP UTR inh	FadD28 FP inh	SSB-PriA inh	TcdB inh	BioA inh	Mtb hypoxia inh
COc1ccc(C(=O)Nc2ccc(-c3nc4ccc(C)cc4s3)cc2)c(OC)c1	x	x	-9	x	x	x
Cc1nc(-n2cccc2)sc1C(=O)Nc1nc2c(s1)C(=O)NCCC2	x	x	+	x	x	x
Cc1cnc(C(=O)Nc2nc(-c3ccccn3)cs2)cn1	x	x	120*	x	x	x
Cc1ccc(-c2cc(C(=O)N3CCC(NC(=O)c4cccc(N(C)C)c4)CC3)[nH]n2)c(C)c1	x	x	48*	x	x	x
c1ccc(-c2n[nH]c(-c3ccccn3)n2)nc1	-65	-1	93*	1	-1	19
CCCc1nnsc1C(=O)NCCn1ccnc1-c1ncccn1	x	x	72*	x	x	x
